# Source: PubChem BioAssay AID1851 (National Center for Advancing Translational Sciences (NCATS), 2009)
# Among all 16,000 compounds or so, about 5,800 (36%) were called active. Roughly 23% stayed inconclusive and do not appear here. Calls come from the whole dose curve; as a rule, active = well fitted curve in the direction sought with a large enough effect; inconclusive = small, poorly fitted or top-dose-only effect, or effect the other way; inactive = no such curve, though single readings can be large or run the other way. This is one part of the list.
# Molecular target: Cytochrome P450 2C19 (Homo sapiens) (UniProt P33261)
# Sequence (P33261 whole entry, looked up): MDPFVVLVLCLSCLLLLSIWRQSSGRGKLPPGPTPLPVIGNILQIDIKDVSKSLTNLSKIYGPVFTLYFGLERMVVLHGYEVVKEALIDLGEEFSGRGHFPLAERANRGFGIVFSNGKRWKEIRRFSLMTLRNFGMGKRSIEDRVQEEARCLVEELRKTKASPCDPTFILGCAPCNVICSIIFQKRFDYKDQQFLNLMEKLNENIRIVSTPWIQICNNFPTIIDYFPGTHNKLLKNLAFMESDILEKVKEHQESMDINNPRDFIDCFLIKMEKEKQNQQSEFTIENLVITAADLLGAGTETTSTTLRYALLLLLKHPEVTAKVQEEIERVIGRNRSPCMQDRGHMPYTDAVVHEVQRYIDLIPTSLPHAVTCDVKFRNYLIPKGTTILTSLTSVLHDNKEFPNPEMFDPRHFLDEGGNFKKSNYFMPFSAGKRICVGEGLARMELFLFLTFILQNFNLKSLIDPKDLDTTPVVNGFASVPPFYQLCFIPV
# Test: Cytochrome panel assay with activity outcomes
# Conditions: recombinant CYP, pro-luciferin dealkylation, luminescence, p450-cyp2c19; series mostly up to 57.1 µM; activity, negative = inhibition: at the top concentration
# % is set by controls: 0 for no effect and ±100 for the full control effect.
Structure (SMILES),"activity, negative = inhibition",AC50
COc1ccc(/C=N\NC(=O)O)cc1,11% [at 11.4 µM] (inactive),–
CN(C)c1ncc2nc(-c3cccc(C#N)c3)c(=O)n(C[C@H]3CCCO3)c2n1,18.9% (inactive),–
COc1ccc(-c2nc3cnc(N4CCOCC4)nc3n(C[C@H]3CCCO3)c2=O)cc1,-19.7% (inactive),–
COc1cccc(Cn2c(=O)c(CCc3ccccc3)nc3cnc(N(C)C)nc32)c1,–,0.794 µM (active)
COC(=O)c1cc2c(ccn2-c2ccc(F)cc2)n1CC(C)C,–,3.16 µM (active)
Cc1ccccc1C(=O)NC(C)c1ccc2c(c1)CCCC2 (centres undefined),–,2.82 µM (active)
Cn1c(=O)c(-c2ccc(Cl)cc2)nc2cnc(Oc3ccccc3)nc21,5.73% (inactive),–
CCN=C(N)CSS(=O)(=O)O,-0.003% [at 11.4 µM] (inactive),–
CCOC(=O)c1ccccc1Oc1c(F)c(F)nc(NCCO)c1F,–,2.51 µM (active)
CC(C)OC(=O)/C(=C\C=C\c1ccccc1)NC(=O)c1ccccc1,-28.8% (inactive),–
N#Cc1c(NC(=O)C(F)(F)F)sc2c3c(=O)c4ccccc4c(=O)c=3oc3ccccc3c12,–,0.501 µM (active)
CC(=O)Nc1ccc2c(c1)OCCOCCOc1cc(NC(C)=O)ccc1OCCOCCOCCO2,-22.4% (inactive),–
Cc1snc(SCC(=O)N/N=C(\N)COc2cccc(C(F)(F)F)c2)c1C#N,–,4.47 µM (active)
Cc1ccc(CCN2CC(C(=O)NCCCN(C)Cc3ccccc3)CC2=O)cc1 (centres undefined),7.47% (inactive),–
Nc1c(S(=O)(=O)c2ccccc2)c2nc3ccccc3nc2n1Cc1ccco1,–,7.08 µM (active)
O=c1ccc(NS(=O)(=O)c2ccc(Cl)cc2)cn1Cc1ccc(Cl)c(Cl)c1,–,0.251 µM (active)
CCC(C)N1C(=O)S/C(=C/c2ccc(Sc3nc4ccccc4[nH]3)o2)C1=O (centres undefined),–,1.12 µM (active)
CC(C)NC1(C(N)=O)CCN(Cc2ccccc2)CC1,-1.03% [at 11.4 µM] (inactive),–
Cc1c(-n2cc(C(=O)c3cc(Cl)ccc3O)cc(C#N)c2=O)c(=O)n(-c2ccccc2)n1C,-27.3% (inactive),–
CC(=O)N1CCC2(CC1)CCN(C(c1ccccc1)c1ccccc1)CC2,-26.9% (inactive),–
O=c1c(CCc2ccccc2)nc2cnc(Oc3cccc(Cl)c3)nc2n1C[C@H]1CCCO1,–,20 µM (active)
COc1ccc(CNc2ncnc3ccc(-c4cccc(C#N)c4)cc23)c(OC)c1,-35.9% (inactive),–
Cc1ccccc1-n1c(=O)cc(N2CC(C)OC(C)C2)[nH]c1=O (centres undefined),3.85% (inactive),–
CCCS(=O)(=O)N1CCCC(C(=O)NCCCN2CCN(c3ccc(F)cc3)CC2)C1 (centres undefined),-29.7% (inactive),–

Structure (SMILES),"activity, negative = inhibition",AC50
COc1cc(CNCc2ccccn2)ccc1OCc1ccc(Cl)cc1Cl,–,3.98 µM (active)
N#CCCn1c(=O)c(-c2cccc(C#N)c2)nc2cnc(N3CCOCC3)nc21,-0.444% (inactive),–
CSc1nc2ccccc2cc1/C=C(\C#N)c1ccccc1,–,11.2 µM (active)
O=[N+]([O-])c1cccc(-c2nc(-c3ccccc3)c(-c3cccs3)[nH]2)c1,–,2.51 µM (active)
O=C(O)C(=O)/C=C(\O)c1ccc(Br)cc1,29% [at 11.4 µM] (inactive),–
Cc1ccc(NC(=O)NNS(=O)(=O)c2ccc(Br)cc2)cc1,-18.6% (inactive),–
CCCCCC1CCC(C(=O)NNC(=S)NCC)CC1 (centres undefined),–,17.8 µM (active)
C[C@@H](C(=O)Nc1ccc2ccccc2c1)[C@H]1C[C@]1(C)[C@H](NS(=O)(=O)c1ccc2ccccc2c1)c1ccccc1,–,0.251 µM (active)
COCCNC(=O)COc1ccc(OCCNC[C@@H](O)COc2ccccc2)cc1,-29.3% (inactive),–
N[C@@H](Cc1ccccc1)C(=O)O,8.56% [at 11.4 µM] (inactive),–
CC1(C)S[C@@H]2[C@H](NC(=O)[C@@H](N)c3ccccc3)C(=O)N2[C@H]1C(=O)O[C@H]1OC(=O)c2ccccc21,-21% [at 25.6 µM] (inactive),–
CC(=O)N1CCC2(CC1)CCN(c1ccccn1)CC2,-15.1% (inactive),–
COc1cccc(Cn2c(=O)c(-c3cccs3)nc3cnc(Nc4cccc(OC)c4)nc32)c1,-9.76% (inactive),–
CC(=O)N1CCC[C@@]2(CCN(c3ccncc3)C2)C1,5.7% (inactive),–
O=c1c(-c2cccs2)nc2cncnc2n1C1CC1,-26.9% (inactive),–
O=[N+]([O-])c1ccc(Nc2nc(N/N=C\c3ccc4c(c3)OCO4)nc(N3CCCCC3)n2)cc1,–,2.24 µM (active)
CCOc1cc(S(=O)(=O)N(Cc2ccccc2)Cc2ccccc2)c(OCC)cc1-n1cnnn1,–,11.2 µM (active)
N[C@H](C(=O)O)[C@H](O)C(=O)O,-18% (inactive),–
NC[C@](O)(CS(=O)(=O)O)c1ccc(Cl)cc1,16% (inactive),–
CCC(=O)NC(Nc1sc2c(c1C(=O)OC)CCCC2)(C(F)(F)F)C(F)(F)F,–,3.98 µM (active)
COc1cc(/C=C/C(=O)O)cc(S(=O)(=O)NCCCO)c1OC,5.71% (inactive),–
CN(Cc1ccco1)c1cc(-c2ccccc2Cl)ncn1,–,7.94 µM (active)
CC(C)[C@]1(Cl)CC[C@@H]2[C@]3(C)CCC[C@@](C)(C(=O)O)[C@H]3C[C@H](Cl)[C@@]2(Cl)[C@H]1Cl,-28.4% [at 11.4 µM] (inactive),–
O=C(CSC1CC(=O)N(CC(c2ccccc2)c2ccccc2)C1=O)Nc1ccc(Cl)cc1 (centres undefined),–,1.58 µM (active)

Structure (SMILES),"activity, negative = inhibition",AC50
CC(C)(C)CNCCO,7.05% [at 11.4 µM] (inactive),–
O=C1CCCc2ccccc2N1Cc1cccc(Cl)c1,–,0.501 µM (active)
CCn1c(/C=C2/C(=O)N(C)c3ccccc32)nc2ccccc2c1=O,–,15.8 µM (active)
COc1ccc(OC)c2[nH]c(=O)c(CCNC(=O)c3ccc(S(=O)(=O)N(C)C)cc3)cc12,-21.1% (inactive),–
O=C1CN2CCN(CC2)CC(=O)Nc2ccc(cc2)S(=O)(=O)c2ccc(cc2)NC(=O)CN2CCN(CC2)CC(=O)Nc2ccc(cc2)S(=O)(=O)c2ccc(cc2)N1,-8.07% [at 11.4 µM] (inactive),–
COc1ccc(C(=O)N2CCC3(CCCN(C)C3)CC2)cc1,-24.1% (inactive),–
CCOC(=O)C1=C(C)NC(C)=C(C(=O)OC)[C@@H]1c1cccc([N+](=O)[O-])c1,–,0.126 µM (active)
CC1(C)OC[C@@H]2O[C@H](n3cnc4c(N)nc(Cl)nc43)[C@@H](OS(C)(=O)=O)[C@@H]2O1,8% [at 11.4 µM] (inactive),–
O=C(COc1ccc(Cl)cc1)N(Cc1ccccc1)c1ccccn1,–,0.501 µM (active)
CCCCCCC(C)n1cc(C(C)=O)c(=O)[nH]c1=O (centres undefined),–,15.8 µM (active)
Nc1[nH]c(=O)nc2c1ncn2[C@H]1O[C@@H](CO)[C@@H](O)[C@@H]1O,25.3% [at 11.4 µM] (inactive),–
O=C1C(=O)N(c2cccc(Cl)c2)C(c2ccccc2[N+](=O)[O-])/C1=C(\O)c1ccccc1 (centres undefined),–,20 µM (active)
CCOC(=O)c1c(CC(C)C)csc1NC=O,–,14.1 µM (active)
Cc1ccc(N=Nc2c(O)ccc3cc(S(=O)(=O)O)ccc23)cc1,6.68% [at 11.4 µM] (inactive),–
CC1=NN(c2ccccc2)C(=O)C1,8.71% (inactive),–
O=C(O)CSc1nc2ccccc2[nH]1,5.01% [at 11.4 µM] (inactive),–
Cc1nnc(N(C)C(=O)c2ccccn2)s1,-2.67% (inactive),–
Cc1nc2ncnn2c(C)c1CCC(=O)N1CCN(C(=O)c2ccco2)CC1,–,inactive
NC(=O)Nn1c(CCC(=O)O)ccc1-c1ccc(F)cc1,-6.65% (inactive),–
O=C(c1cnccn1)N1CCC2(CC1)CCN(c1ccccn1)CC2,-16.2% (inactive),–
O=c1c(-c2ccc(O)cc2)coc2cc(O)ccc12,–,10 µM (active)
CC(=O)SC[C@@H](Cc1ccccc1)C(=O)NCC(=O)OCc1ccccc1,–,0.126 µM (active)
Cc1cccc(N2CCN(c3ccc(NC(=O)/C=C(/C(=O)O)c4ccccc4)cc3)CC2)c1,–,4.47 µM (active)
C=CCNC(=O)c1csc(-c2ccccc2)n1,–,10 µM (active)

Structure (SMILES),"activity, negative = inhibition",AC50
O=C(CSc1nnc(CNc2ccc(F)cc2)o1)N1c2ccccc2Sc2ccccc21,–,2.82 µM (active)
CCCNC(=O)CSc1nc(-c2cccs2)cc(C(F)(F)F)n1,–,0.562 µM (active)
COc1ccc(CNC(=O)C2CC(c3cccc([N+](=O)[O-])c3)=NO2)cc1 (centres undefined),–,10 µM (active)
C[C@@H]1CC[C@@H]2C(=O)N3[C@@H](CC[C@@H](C)[C@@H]3c3ccc(-c4ccco4)cc3)C(=O)N2[C@H]1c1ccc(-c2ccco2)cc1,0.199% [at 11.4 µM] (inactive),–
COc1ccc(-c2noc(N(C)CC(=O)Nc3cccc(C(F)(F)F)c3)n2)cc1,–,4.47 µM (active)
Nc1nc(SCC(=O)Nc2ccccc2Sc2ccc(Cl)cc2)n[nH]1,–,0.0631 µM (active)
COc1ccc(-n2nnnc2/C=C\Nc2ccccc2C(=O)c2ccccc2)cc1,–,0.316 µM (active)
COc1ccc(/C=N/OCc2nc3c4c(ncn3n2)Oc2ccc3ccccc3c2C4c2ccccc2)cc1 (centres undefined),–,0.0794 µM (active)
CC(C)(C)c1cccc(Oc2nn[nH]n2)c1,–,7.94 µM (active)
CCCCN(C)CCCNC(=O)c1ccc(N2CCCC2=O)cc1,15.5% (inactive),–
CC(C)COCC1CC2(CC(C)(c3csc(N)n3)OC2=O)C(=O)O1 (centres undefined),–,15.8 µM (active)
CCC(C)(C)n1nnnc1C(c1cc2cc3c(cc2[nH]c1=O)OCO3)N1CCCCC1 (centres undefined),–,31.6 µM (active)
O=C(O)Cc1cc(I)c(Oc2ccc(O)c(I)c2)c(I)c1,-1.1% [at 25.6 µM] (inactive),–
Cc1noc(C)c1-c1cncnc1NC1CC1,-20.9% (inactive),–
Cc1ccc(C(=O)Oc2cc(C)n(C)c(=O)c2)cc1,-24.2% (inactive),–
O=S(=O)(O)c1cc(N=Nc2cccc3ccccc23)c(O)c2ncccc12,-29.3% [at 11.4 µM] (inactive),–
Cc1ccc(C)c(-n2c(Cc3cc(=O)[nH]c(=O)[nH]3)nnc2SCC(=O)NCC2CCCO2)c1 (centres undefined),-5.1% (inactive),–
COc1ccc(-c2cc(C(=O)O)c3c(C)nn(-c4ccccn4)c3n2)cc1,-24.8% (inactive),–
O=C(c1cccc(F)c1)N1CCC[C@@]2(CCN(C(c3ccccc3)c3ccccc3)C2)C1,10.6% (inactive),–
CC(c1ccc(Cl)cc1)n1c(-c2ccc3ccccc3n2)n[nH]c1=S (centres undefined),–,0.447 µM (active)
C=CCOc1cccc(CNn2cn[nH]c2=S)c1,–,7.94 µM (active)
O=c1nc(-c2ccccc2)cc(C(F)(F)F)[nH]1,-28.7% (inactive),–
